Only some compounds are listed: those with a hit (about 5.5% of all), similar ones and a draw of the others.
Chronic BCR inh: qHTS Assay to Find Inhibitors of Chronic Active B-Cell Receptor Signaling; ABC-DLBCL IkBa-CBG/CBR reporter, luminescence ratio, 4 h; Potency, µM (series often up to 46.1 µM), without a hit: at the highest dose activity change, negative = inhibition, actives largely listed as inhibitors; actives 0.05% (n = 340,000); active means well fitted inhibition curve with a large enough effect in the signal ratio, with a control signal flat, not every such curve was filed as active; inconclusive means small, poorly fitted or top-dose-only effect, or effect the other way, or a change in a side signal; the % refers to the signal ratio;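 further: plate controls were basal doxycycline-induced cells for no effect and cells given 10 µM MG132 for full effect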
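TMD8 human ABC-DLBCL cells with doxycycline-inducible IκBα–green luciferase fusion and unfused red luciferase, in 0.5% FBS medium; compounds up to 46 uM, 4 h at 37C. Green/red luminescence ratio, filter-overlap corrected, fitted to concentration-response curves.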
Mito fusion yeast: qHTS Assay for Small Molecule Inhibitors of Mitochondrial Division or Activators of Mitochondrial Fusion. S. cerevisiae fusion-defective mutant growth rescue, CellTiterGlo 48 h. Potency, µM (highest dose often 46.1 µM), for the others: top-dose growth rescue (activation), hits mostly activators. actives 0.23% (n = 320,000); further: % of control where 0% means no effect; nearly all actives have a fitted effect of over 45% in size
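S. cerevisiae fusion-defective temperature-sensitive mutants (e.g. fzo1-1, mgm1-5) grown 48 h at 37C in YPEG (ethanol/glycerol non-fermentable) medium with 23 nl compound per well; growth rescue read as CellTiterGlo luminescence.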
a7 integrin act: qHTS for Activators of Integrin-Mediated Alleviation for Muscular Dystrophy; AID 624291, 2012; alpha7betagal myoblasts, beta-gal FDG fluorescence, 48 h; Potency, µM (top dose mostly 38.3 µM), without a hit: at the top dose activation, hits mostly activators; actives 0.064% (n = 350,000);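 further: 100% = response of the positive control SU9516; nearly all actives have a fitted effect of over 60% in size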
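alpha7betagal+/- myoblasts (passage 13, 250/well) treated 48 h at 37C with compounds at 1:260 dilution of DMSO stock. Lysed, then beta-galactosidase activity read as FDG fluorescence (ex 480/em 540) after 30 min, with pre-read for autofluorescence.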
VP16 counter: VP16 counterscreen qHTS for inhibitors of ROR gamma transcriptional activity; Drosophila S2 Gal4-VP16 UAS-luciferase, luminescence, 20 h; actives 3.5% (n = 310,000); Potency, µM (doses to about 53.6 µM), for inactives: top-dose activity, negative = inhibition, usual class: inhibitors;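 further: Gal4-VP16 expression switched on by copper sulfate through the metallothionein promoter; on the % scale 0 is the no-effect control and ±100 the full control effect; nearly all actives have a fitted effect of over 50% in size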
uPA generation: qHTS for Inhibitors of Cell Surface uPA Generation. cell surface uPA generation assay, qHTS. Potency, µM (highest dose often 38.3 µM), for inactives: at the highest dose activity change, negative = inhibition, most hits filed as inhibitors. actives 0.31% (n = 330,000). AID 540303, 2011; active means well fitted inhibition curve with a large enough effect; inconclusive means small, poorly fitted or top-dose-only effect; inactive means no such curve, though single readings can be large or run the other way; tested in mouse RAW 264.7 cells; further: on the % scale 0 is the no-effect control and ±100 the full control effect; nearly all actives have a fitted effect of over 55% in size
RORgamma inh: qHTS for inhibitors of ROR gamma transcriptional activity. AID 2551, 2010. Drosophila S2 Gal4-RORgamma UAS-luciferase reporter, 20 h. actives 5.4% (n = 310,000). Potency, µM (series often up to 53.6 µM), without a hit: at the highest dose activity change, negative = inhibition, usual class: inhibitors. Nuclear receptor ROR-gamma (Mus musculus), P51450; further: on the % scale 0 is the no-effect control and ±100 the full control effect; nearly all actives have a fitted effect of over 60% in size
Target sequence (P51450 whole entry, looked up, the tested form may be a part): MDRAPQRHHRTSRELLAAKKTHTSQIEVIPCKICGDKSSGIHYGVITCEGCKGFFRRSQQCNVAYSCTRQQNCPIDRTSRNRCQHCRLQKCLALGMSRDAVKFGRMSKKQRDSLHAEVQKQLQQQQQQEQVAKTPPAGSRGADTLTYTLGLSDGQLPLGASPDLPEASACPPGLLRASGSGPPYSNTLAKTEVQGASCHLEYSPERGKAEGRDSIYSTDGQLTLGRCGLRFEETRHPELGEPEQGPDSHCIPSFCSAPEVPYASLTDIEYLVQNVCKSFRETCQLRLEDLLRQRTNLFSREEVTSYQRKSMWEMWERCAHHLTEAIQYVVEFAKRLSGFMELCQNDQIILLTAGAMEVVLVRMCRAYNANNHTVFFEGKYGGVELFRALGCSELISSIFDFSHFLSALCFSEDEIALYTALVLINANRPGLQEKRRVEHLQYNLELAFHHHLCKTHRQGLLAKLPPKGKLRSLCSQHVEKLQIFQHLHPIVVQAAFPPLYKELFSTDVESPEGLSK
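Drosophila Schneider cells stably carrying a metallothionein-driven Gal4 DBD–ROR gamma fusion and a UAS-Photinus luciferase reporter were exposed to compound for 1 hr, then induced with copper sulfate (700 uM final) for 20 hr at ambient temperature before luminescence reading.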
* = called active by the depositor; ? = inconclusive; nt = no result shown; [ ] = dose if it differs, or a comment. Unless noted, the call rests on the fitted dose curve; in most records, active means well fitted curve in the direction sought with a large enough effect; inconclusive means small, poorly fitted or top-dose-only effect, or another doubt; inactive means no such curve, though single readings can be large; an effect the other way counts as inactive or inconclusive. Potency means the concentration at half of the fitted maximal effect.

SMILES | Chronic BCR inh | Mito fusion yeast | a7 integrin act | VP16 counter | uPA generation | RORgamma inh
Cc1ccc2c(Cl)cc(Cl)c(OCC(=O)N3CCCC3)c2n1 | ? | 0.0% | -8.8% | ? | 0.8% | 14.1µM*
C=CCn1c(CSc2nnc(-c3ccccc3)n2C)n[nH]c1=S | 3.3% | -7.0% | 4.7% | 4.1% | -0.6% | 20.1%
CCOc1ccc(NC(C(=O)Nc2cccc(C(C)=O)c2)c2ccccc2)cc1 (centres undefined) | 12.4% | 19.6% | 7.1% | 27.1% | -2.9% | ?
CCOC(=O)[C@H]1[C@H]2COc3ccc(Br)cc3[C@@H]2N2C(=O)N(c3ccccc3)C(=O)[C@@]12C | 2.3% | nt | 0.0% | nt | 6.9% | nt
C/C(=N\NC(=S)Nc1c(C)cccc1C)c1ccc(OC(F)F)cc1 | ? | 14.1% | -33.5% | 5.62µM* | 67.4% | 3.16µM*
CCOc1cc(C(=O)OC(C)C(=O)Nc2ncc(Cl)cc2Cl)ccc1OCC(=O)N1CCOCC1 (centres undefined) | ? | -4.6% | -32.5% | -10.3% | 8.91µM* | 14.5%
O=C(OCc1nc2ccccc2[nH]1)C12CC3CC(CC(C3)C1)C2 | -0.1% | 4.2% | 6.3% | ? | nt | -10.9%
CN(CCCC(=O)O)S(=O)(=O)c1ccc2c(c1)C(=O)c1cc(S(=O)(=O)N(C)CCCC(=O)O)ccc1-2 | 7.8% | 3.4% | -13.8% | 5.3% | 5.3% | -9.5%[1.91 µM]
O=C(NC(=S)Nc1ccccc1N1CCOCC1)c1cccs1 | ? | 8.7% | -7.0% | 14.1µM* | 7.0% | 6.31µM*
CCN(CC)C(=O)c1sc2c(c1C)c(=O)n(CCc1ccccc1)c(=O)n2Cc1cc(C)ccc1C | -3.4% | nt | nt | nt | nt | nt
COC(=O)c1ccc2c(=O)n(Cc3ccc4c(c3)OCO4)c(=S)[nH]c2c1 | 6.8% | -4.9% | 25.8% | 3.55µM* | 12.4% | 2.51µM*
CC(C)CN1C(=O)c2ccc(C(=O)Nc3ccncc3)cc2C1=O | -1.3% | 3.0% | -0.6%[7.66 µM] | 20µM* | nt | ?
CC(O)CCCCn1c(=O)c2c(ncn2C)n(C)c1=O (centres undefined) | nt | nt | nt | -4.1% | nt | 9.0%
CC(=O)c1ccc(-c2ccc(/C=C(/Sc3n[nH]c(C)n3)C(=O)O)o2)cc1 | 1.3% | -4.6% | -16.4% | ? | 2.6% | 5.62µM*
COc1ccc(CCn2c(C)ccc2C)cc1OC | -5.1% | 1.0% | nt | -0.5% | nt | ?
O=C(Nc1ccc(NC(=O)c2sc3ccccc3c2Cl)cc1Cl)c1ccco1 | 0.0% | 2.0% | -34.1% | ? | -1.6% | 10µM*
COc1ccccc1NS(=O)(=O)c1cc(C(=O)N2CCCC2)ccc1F | ? | 0.6% | -9.4% | nt | -0.7% | nt
C=CC(C)=C[C@@]1(C)SC(=O)C(C)=C1O | nt | -14.4% | nt | nt | nt | nt
O=C(O)C1Nc2ccc(C(F)(F)F)cc2C2OCCC12 (centres undefined) | nt | nt | 0.9% | nt | 6.4% | nt
Nc1nc2sc3c(c2cc1C(=O)NCC(=O)O)CCCC3 | -10.5% | -13.1% | -3.4% | ? | ? | 10µM*
O=C(Nc1nc2ccccc2[nH]1)C12CC3CC(CC(C3)C1)C2 | ? | ? | -8.3% | 10µM* | -11.3% | 6.31µM*
Cc1ccc(NC(=O)CSc2nnc(/N=C/N(C)C)s2)cc1 | -0.6% | -0.5% | 10.1% | -20.8% | 0.9% | 17.8µM*
O=C(Cc1ccccc1)Nc1cccc(N2C(=O)C=CC2=O)c1 | ? | -2.5% | -50.0% | 5.01µM* | -4.3% | 3.55µM*
Cn1c(N)c(C(=O)CNC2CCCCC2)c(=O)n(C)c1=O | nt | nt | 6.0% | nt | -7.3% | nt
Cc1[nH]n(-c2ccccc2)c(=S)c1C=Nc1ccc([N+](=O)[O-])cc1 | 15.7% | -0.5% | 7.9% | 7.08µM* | 4.8% | 3.16µM*
SMILES | Chronic BCR inh | Mito fusion yeast | a7 integrin act | VP16 counter | uPA generation | RORgamma inh
Fc1ccc(CNC(=S)Nc2ccc(Cl)cc2)cc1 | ? | -19.7% | -12.8% | 15.8µM* | 2.7% | 7.08µM*
CCCn1c(=O)c(C(=O)NCCc2ccc(OC)cc2)c(O)c2ccccc21 | 4.3% | 7.3% | -16.6% | 12.6µM* | -3.9% | ?
CCOc1ccc(C(=O)CC(Sc2ccc(C)cc2)C(=O)O)cc1 (centres undefined) | ? | -0.1% | -16.3% | ? | -7.4% | 4.47µM*
Cc1cc(C(=O)CN2c3cccc4cccc(c34)S2(=O)=O)c(C)n1C | ? | 17.6% | 0.0% | nt | 2µM* | nt
CCOc1cccc(C(=O)NC(=S)Nc2cccnc2)c1 | -11.6% | -7.9% | -20.8% | ? | -1.3% | 14.1µM*
COc1ccc(S(=O)(=O)N2CCc3ccccc32)cc1C(=O)N(CC(C)C)C1CCS(=O)(=O)C1 (centres undefined) | 6.9% | -5.2% | -13.3% | nt | 1.2% | nt
CN1CCN(c2ncc3nc(-c4ccc(F)cc4)c(=O)n(C4CC4)c3n2)CC1 | nt | nt | nt | -2.0% | nt | -24.1%
CC(C)(C)c1ccc(C(=O)NCCN2CCOCC2)cc1 | nt | nt | 24.7% | nt | 0.4% | nt
COCCCNC(=O)Cn1c(=O)n(-c2cccc(C)c2)c(=O)c2c1c1cc(C)ccc1n2C | -1.2% | nt | nt | nt | nt | nt
Cc1cc(C(=O)N/N=C/C=C/c2ccc(Br)cc2)n[nH]1 | 0.4% | -2.0% | -31.6% | 1.6% | -10.5% | -22.2%
COc1ccc(C(=O)NC(=S)Nc2ccc(Cl)c(C(=O)O)c2)cc1 | ? | -4.0% | -25.1% | ? | 2.5% | -10.1%
CC(C)C[C@H](N)c1nnc(S(=O)(=O)Cc2cccc(F)c2)o1 | ? | 4.6% | -60.2% | ? | ? | 6.31µM*
Cc1ccc(OCCC(=O)OCC(=O)NC2CCCC(C)C2C)cc1 (centres undefined) | 0.3% | nt | 24.3% | nt | 10.2% | nt
CC(NC(=S)NC1CCCCC1)c1ccccc1 (centres undefined) | 2.6% | -13.6% | ? | ? | 4.3% | -17.9%[1.91 µM]
S=c1nc(SCc2ccccc2)[nH]c2ccccc12 | 11.0% | 22.9% | 0.2% | 10µM* | 5.9% | 1.41µM*
O=[N+]([O-])c1ccc(C[n+]2cc(-c3ccccc3)n3c2CCCCC3)cc1 | 7.7% | 0.9% | 0.0% | 8.1% | -2.0% | -2.7%
O=C(CCCOc1ccc(Cl)cc1Cl)N/N=C/c1ccccc1 | ? | -0.6% | -8.9% | ? | 1.1% | -16.9%
O=C(N/N=C/C(Cl)=C/c1ccccc1)c1ccc2c(c1)OCO2 | ? | 4.4% | -43.4% | nt | 6.31µM* | nt
COC(=O)C1=C(C)NC(=S)NC1c1ccc(-c2ccccc2C(=O)OC)o1 (centres undefined) | 3.5% | -2.4% | 26.1% | -18.5% | 1.2% | 17.8µM*

High-throughput results deposited in PubChem by National Center for Advancing Translational Sciences (NCATS).
